Gal4-VP16 FLuc: inhibits Gal4-VP16 luciferase reporter, ROR gamma counter-screen; AID 2546; actives 3.5% (n = 310,000); Drosophila S2 Gal4-VP16 UAS-luciferase, luminescence, 20 h; Potency, µM (highest dose often 53.6 µM), without a hit: top-dose activity, negative = inhibition, hits mostly inhibitors;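 note: Gal4-VP16 expression switched on by copper sulfate through the metallothionein promoter; potency is the fitted concentration of half-maximal effect; nearly all actives have a fitted effect of over 50% in size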
ELG1 DNA repair: ELG1-dependent DNA repair inhibition; HEK293T ELG1-luciferase reporter, luminescence, 16 h; DNA damage induced by 5-fluorouridine; Potency, µM (top dose mostly 46.1 µM), for the others: top-dose activity change, negative = inhibition, usual class: inhibitors; actives 2.3% (n = 330,000); AID 504467; note: potency is the fitted concentration of half-maximal effect; nearly all actives have a fitted effect of over 55% in size
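HEK293T cells expressing luciferase-tagged ELG1 (2,000/well) received 5-Fluorouridine plus compound or DMSO for 16 hr at 37 °C. Luciferase was read by ONE-Glo luminescence after 30 min at room temperature.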
TSHR antagonist: human thyrotropin receptor antagonism. AID 504810. P16473. actives 0.2% (n = 330,000). TSHR-expressing cells, TSH-stimulated cAMP HTRF, 2 h; active compounds read low. activity change, negative = inhibition, % at 11.5 µM;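 active = activity change below a set negative limit, meaning inhibition stronger than a set level, cut at about -70% in these data; inconclusive = activity change between two set negative limits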
Target sequence (P16473 whole entry, looked up): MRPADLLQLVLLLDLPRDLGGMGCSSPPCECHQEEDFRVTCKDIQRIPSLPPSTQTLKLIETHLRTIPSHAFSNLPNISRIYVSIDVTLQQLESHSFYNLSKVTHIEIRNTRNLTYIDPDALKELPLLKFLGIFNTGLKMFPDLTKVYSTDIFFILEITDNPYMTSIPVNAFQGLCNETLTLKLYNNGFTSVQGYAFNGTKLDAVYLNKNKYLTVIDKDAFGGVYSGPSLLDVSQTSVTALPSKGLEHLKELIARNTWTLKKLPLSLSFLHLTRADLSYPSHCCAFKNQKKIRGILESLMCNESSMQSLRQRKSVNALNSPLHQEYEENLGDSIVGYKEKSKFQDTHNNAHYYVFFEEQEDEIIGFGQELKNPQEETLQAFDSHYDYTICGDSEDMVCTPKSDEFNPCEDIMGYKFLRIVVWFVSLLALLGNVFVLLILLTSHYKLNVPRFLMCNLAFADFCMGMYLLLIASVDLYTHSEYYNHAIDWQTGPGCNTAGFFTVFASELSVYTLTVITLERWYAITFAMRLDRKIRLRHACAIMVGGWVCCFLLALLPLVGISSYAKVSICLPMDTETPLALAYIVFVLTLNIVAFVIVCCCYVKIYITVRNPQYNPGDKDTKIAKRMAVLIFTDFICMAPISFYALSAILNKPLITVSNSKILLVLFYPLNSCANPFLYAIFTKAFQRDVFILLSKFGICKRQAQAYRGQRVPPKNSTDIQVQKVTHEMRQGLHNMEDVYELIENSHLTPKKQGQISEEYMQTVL
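TSHR-expressing cells were treated with compounds, then stimulated with TSH at EC80 (4nM final) for 2 hours at 37 deg C. Cellular cAMP was measured by HTRF competition between lysate cAMP and cAMP-d2 for a cryptate-labelled anti-cAMP antibody.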
RORgamma inh: ROR gamma (mouse) transcription inhibition. P51450. Drosophila S2 Gal4-RORgamma UAS-luciferase reporter, 20 h. Potency, µM (titrated, usually from 53.6 µM), without a hit: at the highest dose activity change, negative = inhibition, hits mostly inhibitors. actives 5.4% (n = 310,000). AID 2551; note: potency is the fitted concentration of half-maximal effect; nearly all actives have a fitted effect of over 60% in size
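Read-out: Photinus luciferase luminescence; inhibitors lower reporter signal. Insect Schneider cells with Gal4-ROR gamma fusion under metallothionein promoter, UAS reporter; 700 uM final copper sulfate induction, 20 hr, ambient temperature.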
B2AR arrestin: agonists driving beta-arrestin recruitment to human beta2-adrenergic receptor | AID 492947 | P07550 | beta-arrestin recruitment to beta2AR, cell-based reporter | actives 0.02% (n = 330,000) | Potency, µM (series often up to 46.1 µM), inactives show at the top dose activation, usual class: activators;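 note: potency is the fitted concentration of half-maximal effect; 0% = DMSO controls and full agonism = EC100 isoproterenol or metaproterenol; nearly all actives have a fitted effect of over 65% in size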
Numbers without * were called inactive; ? = inconclusive; · = not tested or not shown; [ ] = dose if it differs, or a comment. Sampled rows, rich in hits. Any-hit rate of the full collection: about 7.5%. Unless noted, calls come from the whole dose curve; as a rule, active = well fitted curve in the direction sought with a large enough effect; inconclusive = small, poorly fitted or top-dose-only effect, or another doubt; inactive = no such curve, though single readings can be large; an effect the other way counts as inactive or inconclusive. Unless noted, % is set by controls: 0 for no effect and ±100 for the full control effect.

SMILES | Gal4-VP16 FLuc | ELG1 DNA repair | TSHR antagonist | RORgamma inh | B2AR arrestin
CCCCCC1CCC(C(=O)N2CCOCC2)CC1 (centres undefined) | 8.7% | 0.2% | -3.8 | 27.0% | -1.2%
COc1ccc(C2CC(c3cccs3)=NN2C(=O)CN2CCCCC2)cc1 (centres undefined) | 12.2% | 16.0% | -4.7 | 0.7% | -0.2%
N#C/C(=N\Nc1cccc2ccccc12)c1nnc2n1CCCCC2 | 3.16µM* | -8.5% | -21.8 | ? | -0.3%
Cc1nccn1CC(=O)c1ccc(O)c(O)c1 | · | 4.6% | 23.9 | · | 0.2%
C/C(=N\N1C(=O)c2ccccc2NC1c1ccccc1)c1ccccc1O (centres undefined) | 2.82µM* | ? | -0.5 | 0.562µM* | 0.1%
CC(=O)N1CCC2(CC1)CN(c1ccccc1)C2 | 17.2% | · | · | -0.6% | ·
COC(=O)CCC(=O)OC1(C)C(=O)C=C2C=C(CCCNC(=O)OC(C)(C)C)OC=C2C1=O (centres undefined) | -11.1% | · | · | 0.7% | ·
COc1ccc(/C=N/Nc2nonc2N)cc1 | 3.6% | ? | 15.5 | -8.0% | 0.6%
O=C(Cc1ccc(Cl)cc1)NN1C(=O)c2ccccc2C1=O | 3.1% | -2.4% | -4.3 | -6.5% | -0.1%
O=c1c2oc3ccccc3c2[nH]c(=S)n1-c1ccccc1 | 5.01µM* | 11.2% | 14.2 | ? | 0.3%
Cn1nnnc1Sc1ncnc2scc(-c3ccc(F)cc3)c12 | 23.8% | 19.9% | 32.8 | 10µM* | -0.4%
CC1(N(O)/C=C2\C=CC=CC2=O)CCCCC1=O (centres undefined) | -3.8% | -3.7% | -0.3 | -31.4% | -0.2%
COc1ccc(CNc2ncncc2-c2ccoc2)c(OC)c1 | 1.2% | · | · | 11.5% | ·
CC1=NN(c2cccc(C(=O)O)c2)C(=O)/C1=C\C=C\c1ccco1 | ? | ? | -16.3 | 3.55µM* | 0.3%
CCOc1ccc(N(C)C(=O)CCc2nnc3ccc(N4CCC5(CC4)OCCO5)nn23)cc1 | -5.5% | 2.9% | 13.6 | -1.2% | 0.4%
CO[C@H]1COC(=O)C/C=C\[C@@H](C)COC(=O)[C@H]2CCCN2C(=O)C/C=C\[C@H]1C | 5.2%[10 µM] | · | · | -28.7%[10 µM] | ·
O=C(Nc1nccs1)c1ccc(Cl)c(S(=O)(=O)N2CCCCC2)c1 | ? | · | · | 10µM* | ·
COC[C@H]1OC=C[C@@H](OC)[C@@H]1OC | -6.6% | · | · | 2.8% | ·
OCC1OC(C#Cc2ccccc2)C=CC1OCc1ccccc1 (centres undefined) | -3.2%[10 µM] | · | · | 31.7%[10 µM] | ·
C=CC[C@@H](CC(=O)N(CCO)Cc1ccccc1)C(=O)N[C@@H](COC(=O)[C@@H](CC=C)Cc1ccc(F)cc1)Cc1c[nH]c2ccccc12 | · | 18.3µM* | -14.6 | · | -0.3%
CC(C)(C)OC(=O)CNC(=O)c1[nH]cnc1C(=O)NCC(=O)OCc1ccccc1 | 5.7% | ? | -1.9 | ? | -0.6%
Cc1ccc(-c2csc3nnc(SCC(=O)N4CCN(Cc5ccccc5)CC4)n23)cc1 | -8.2% | 4.7% | -17.8 | -43.2% | 0.5%
N#Cc1ccc2c(c1)C[C@]1(CCCCN3C(=O)c4ccccc4C3=O)OC3=C(C(=O)OC4(CCCCC4)C3)C2O1 | -11.6%[10 µM] | · | · | -18.2%[10 µM] | -0.2%[9.22 µM]
O=S1(=O)N=C(N/N=C/c2ccc(Br)o2)c2ccccc21 | 14.1µM* | -6.8% | -6.7 | 6.31µM* | 0.3%
CC1=CC(=O)C(C(C)C)=C/C1=C(\c1cc(C(C)C)c(OP(=O)(O)O)cc1C)c1ccccc1C(=O)O | -1.0% | 18.3µM* | 12.3 | 1.0% | 0.4%
SMILES | Gal4-VP16 FLuc | ELG1 DNA repair | TSHR antagonist | RORgamma inh | B2AR arrestin
COc1ccc(NS(=O)(=O)c2cc(NC(=O)c3ccco3)ccc2N2CCCCC2)cc1 | 12.6µM* | ? | 11.3 | ? | 0.2%
COc1ccccc1/C=N/NC(=O)c1ccc2c(c1)OCO2 | -15.3% | ? | -15.0 | ? | -0.2%
Cc1cc2cc(CNC(=S)Nc3ccc(OC(F)F)cc3)ccc2[nH]1 | 22.4µM* | -1.8% | -10.9 | 12.6µM* | 1.1%
CC(OC(=O)c1ccc(NC(=O)CC#N)cc1)C(=O)NCCC1=CCCCC1 (centres undefined) | · | -26.3% | 2.2 | · | -0.2%
CCN1C(=O)[C@H]2[C@H]3[C@H](O)[C@H](O)C/C(=N/O[C@@H](C)c4cc(-c5c(C)cc(C)cc5C)no4)[C@@H]3CC[C@@H]2C1=O | -8.0%[10 µM] | · | · | 26.5%[10 µM] | ·
CS(=O)(=O)N1CCN(C(=O)c2cc(-c3cccs3)nc3ccccc23)CC1 | 2.5% | 16.4µM* | 19.8 | 7.4% | -0.3%
COc1cccc(-c2ccc3ncnc(NCCN4CCOCC4)c3c2)c1 | 1.6% | · | · | ? | ·
C[C@]12CCC[C@H](O1)[C@H]([C@@H](O)c1ccccc1)O2 | · | ? | 5.3 | · | 0.3%
CCN1CCN(C(c2ccc(C(F)(F)F)cc2)c2ccc3cccnc3c2O)CC1 (centres undefined) | 1.26µM* | 22.5% | 10.5 | 1.12µM* | 4.1%
C=CCn1c(SC(F)F)nc2scc(-c3ccco3)c2c1=O | 5.01µM* | 25.2% | -1.6 | ? | 3.3%
CCOC(=O)C1=C(C)NC(SC)=C(C#N)C1CC(C)C (centres undefined) | -2.2% | 10.3µM* | -3.0 | -7.2% | -0.6%
CCCn1nnc(NC(=S)NC(=O)CC)n1 | 10µM* | 4.4% | 1.5 | 7.08µM* | 0.2%
O=C(c1ccc(Cl)c(S(=O)(=O)NCc2ccccc2)c1)N1CCN(c2ccccn2)CC1 | -9.5% | 23.1µM* | 5.8 | 9.0% | -0.2%
CCOc1cc(/C=C/c2cc(C(=O)O)c3ccccc3n2)ccc1OC | ? | ? | 5.2 | 12.6µM* | -0.2%
CC1(C)OC2OC(C(=O)N/N=C/c3cc(Br)ccc3O)C3OC(C)(C)OC3C2O1 (centres undefined) | ? | ? | -5.5 | 1.58µM* | -0.8%
OC1(c2cccc(C(F)(F)F)c2)CCN(c2ncnc3c2[nH]c2ccc(F)cc23)CC1 | -1.6% | · | · | ? | ·
COc1ccc(CN(Cc2nc3ccccc3c(=O)[nH]2)C(=O)c2ccco2)cc1 | -1.7% | -3.8% | 2.6 | ? | 0.4%
O=C(c1ccco1)N1CCC2(CC1)CCN(c1cccc(-c3ccccc3)c1)CC2 | 11.9% | · | · | 22.5% | ·
c1ccc(-c2cn3nc(-c4ccccc4)c(-c4ccccc4)nc3n2)cc1 | -3.0% | 5.7% | -20.8 | 22.4µM* | 0.4%
Cc1ccc(-c2nc(NCC3CCCO3)sc2C)cc1 (centres undefined) | -9.9% | ? | -2.6 | 11.2µM* | 0.3%
